Test results reported in PubChem BioAssay (NCI).
Compounds without any hit were thinned out: in the full panel of roughly 83,000, 20% have a hit.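 96-well plates, one dose, 48 hours. Percent growth reported; active if below 10.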 A number with no mark means an inactive call. Activity calls are given as the source filed them.

What follows are compounds tested on SF-539 CNS (assay: NCI-60 one-dose screen, 48 h (100 = growth as untreated, 0 = no growth, -100 = all killed)). Conditions: 10 µM unless noted.

SMILES | growth
O=C1Nc2cc(-c3ccc(NS(=O)(=O)c4ccc(F)c(Cl)c4)cc3)ccc2/C1=C/c1ccc[nH]1 | -34.8% (active)
CCOC(=O)/C(F)=C/C1CC1C1CCN(C(=O)OC(C)(C)C)CC1 (configuration not stated) | 103%
CN1CCN(CCS(=O)(=O)Nc2cc(-c3ccc4ncnc(Nc5ccc(F)c(Cl)c5)c4c3)cnc2Cl)CC1 | -8.6% (active)
N#Cc1cc(-c2ccc3ncnc(N4CCc5cc(F)c(Cl)cc54)c3c2)cnc1N | 35.6%

The compounds below were run on UACC-257 melanoma in the same assay as above. Conditions: 10 µM unless noted.

SMILES | growth
O=c1ccc(Cn2c(C(F)(F)F)cc3c(Cl)ncnc32)c[nH]1 | 24%
CC[C@]12C=CCN3CC[C@]4(C(=C(C(=O)OC)C1)Nc1cc(OC)c([C@@H]5[C@H]6O[C@H]6[C@@]6(CC)CC(C(=O)OC)=C7Nc8cc(O)ccc8[C@@]78CCN5[C@@H]68)cc14)[C@@H]32 | -10.2% (active)
COc1ccc2[nH]cc(-c3cc4nc(-c5cn(C)c6ncccc56)cc(N)n4n3)c2c1 | 72.7%
COc1ccc2[nH]c(=O)cc(-n3ncc(C(=O)/C=C/c4cc(OC)c(OC)c(OC)c4)c3C)c2c1 | -6.58% (active)
COc1ccc(/C=C/c2nc3ccccc3n3c(-c4cccc([N+](=O)[O-])c4)nnc23)cc1 | -48.9% (active)
O=C(Nc1ccc(Cl)c(C(F)(F)F)c1)N1CCN(c2cc(-c3cn(-c4ccccc4)nc3-c3cccc(O)c3)ccn2)CC1 | -16.6% (active)
O=C1Nc2ccccc2/C1=C/C(=O)c1cc2ccccc2oc1=O | 104%
CN1CCN(C(=O)Oc2cc3c(c4ccccc24)[C@H](CCl)CN3C(=O)c2cc3cc(OCCCN4CCC4)ccc3[nH]2)[C@H]2CSSC[C@H]21 | -15.6% (active)
